The values below come from PubChem BioAssay AID449768 (Vanderbilt High Throughput Screening Facility, 2010).

Molecules are shown by their SMILES. About 1,400 (1.3%) of roughly 110,000 compounds were called active. This is one part of a sample in which actives are shown more often than they occur. A number with no mark means an inactive call.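 How the source made its calls: active means Z score or B-score, a plate-position-corrected score, falls beyond the plate's 99.7% confidence bounds, in either direction; inactive means both scores lie inside the 99.7% bounds.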

Chain of Sodium-dependent dopamine transporter (Homo sapiens) (Q01959 whole entry, looked up): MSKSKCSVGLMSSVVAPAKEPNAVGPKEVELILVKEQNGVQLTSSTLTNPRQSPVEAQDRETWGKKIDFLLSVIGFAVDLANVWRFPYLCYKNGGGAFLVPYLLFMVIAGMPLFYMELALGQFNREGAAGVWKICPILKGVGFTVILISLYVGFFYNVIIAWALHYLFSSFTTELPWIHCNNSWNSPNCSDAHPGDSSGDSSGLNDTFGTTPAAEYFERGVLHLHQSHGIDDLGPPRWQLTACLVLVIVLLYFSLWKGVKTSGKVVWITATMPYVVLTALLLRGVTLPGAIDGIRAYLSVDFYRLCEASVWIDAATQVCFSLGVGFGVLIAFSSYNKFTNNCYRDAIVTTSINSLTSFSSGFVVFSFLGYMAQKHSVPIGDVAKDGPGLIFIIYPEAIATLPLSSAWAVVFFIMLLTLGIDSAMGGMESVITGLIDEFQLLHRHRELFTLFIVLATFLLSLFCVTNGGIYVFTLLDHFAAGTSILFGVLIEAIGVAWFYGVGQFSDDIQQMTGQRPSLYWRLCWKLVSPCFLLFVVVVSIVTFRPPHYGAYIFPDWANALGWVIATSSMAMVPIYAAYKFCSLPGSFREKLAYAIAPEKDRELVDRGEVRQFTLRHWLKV

The assay concerns the target Sodium-dependent dopamine transporter (Homo sapiens) (UniProt Q01959). In words: changed hDAT dopamine uptake under cocaine IC80, either direction, primary screen, cocaine antagonist project, cell-based, LLC-PK1 hDAT, [14C]-dopamine uptake, MLSMR (AID 449768).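 Further: scored against the spread of the other compound wells on the same plate.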 The settings on record: LLC-PK1 hDAT cells, [14C]-dopamine uptake with cocaine IC80; at 10 µM; actives deviate in either direction.
For `COC(=O)C1=C(c2ccccc2)C[C@@H]2CC[C@H]1N2C(=O)N1CCCCC1`, the B-score was -0.0906.

For the molecule `O=C(COc1ccc2ccccc2c1)N1CCN(Cc2ccncc2)CC1`, the B-score was -1.8 (active).

For `COc1ccccc1CN1CCN(C(=O)Cc2ccccc2)CC1`, the B-score was 0.503.

For `CC(C)c1ccc(OCC(=O)N2CCN(C)CC2)c(Br)c1`, the B-score is -0.237.

Turning to `COC(=O)C1=C(c2cc3ccccc3o2)C[C@@H]2CC[C@H]1N2C(=O)NC1CCCCC1`, the B-score is -0.718.
